Consider 13 molecules from PubChem BioAssay (EPA / NIEHS).

What all share (conditions): primary human HUVEC with PBMC; actives raise or lower the signal
The nature of test [1]: BSK_LPS_PGE2: BioMAP Diversity Plus: LPS Assay for Prostaglandin E2 (PGE2) Biomarker Activity (AID 2283082).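 For AC50: secreted prostaglandin E2 measured by ELISA in LPS-stimulated co-culture.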 The gist of the method:
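PGE2 release measured by ELISA in an LPS-activated co-culture of human umbilical vein endothelial cells and peripheral blood mononuclear cells, read at 24 h post-dosing. DMSO served as baseline for bidirectional curve fitting.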

Read-out in test [2]: Macrophage colony-stimulating factor (MCSF), CSF1 (gene 1435)
Nature of the test: BSK_LPS_MCSF: BioMAP Diversity Plus: LPS Assay for Macrophage colony-stimulating factor (MCSF) Biomarker Activity (AID 2283083). Summed up:
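Bidirectional fit versus DMSO of ELISA-measured M-CSF in co-cultured human umbilical vein endothelial cells and PBMC, sampled 24 h after dosing.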

Read-out in test [3]: Tissue Factor, F3 (gene 2152)
Description: BSK_LPS_TissueFactor: BioMAP Diversity Plus: LPS Assay for Tissue Factor Biomarker Activity (AID 2283084). Summed up:
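Read-out: CD142 ELISA, 24 h. System: LPS-driven human endothelial/PBMC co-culture. Analysis: up- or down-signal fitted against DMSO.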

Read-out in test [4]: Tumor necrosis factor (Homo sapiens) (UniProt P01375)
Nature of the test: BSK_LPS_TNFa: BioMAP Diversity Plus: LPS Assay for Tumour Necrosis Factor alpha (TNFa) Biomarker Activity (AID 2283085).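 For AC50: TNFa protein level quantified by ELISA in the co-culture.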 Summed up: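 TNFa was quantified by ELISA in LPS-activated co-cultures of human endothelial cells and PBMC, 24 h post-dosing. Both increases and decreases versus DMSO were fitted.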

Read-out in test [5]: Vascular cell adhesion molecule 1 (VCAM1), VCAM1 (gene 7412)
Nature of the test: BSK_LPS_VCAM1: BioMAP Diversity Plus: LPS Assay for Vascular cell adhesion molecule 1 (VCAM1) Biomarker Activity (AID 2283086). The gist of the method: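 VCAM-1 quantified by ELISA in an LPS-activated co-culture of human endothelial cells and peripheral blood mononuclear cells, read 24 h post-treatment. Fitted in both directions versus DMSO; parallel SRB staining flags overt cytotoxicity.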

Read-out in another test: CD38, CD38 (gene 952)
Description: BSK_SAg_CD38: BioMAP Diversity Plus: SAg Assay for CD38 Biomarker Activity (AID 2283087). The gist of the method:
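CD38 quantified by ELISA (fluorescence) in a superantigen-activated endothelial cell–PBMC co-culture at 24 h post-dose. Activity fitted in both directions relative to DMSO; parallel SRB and Alamar Blue cytotoxicity read-outs.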

Read-out in a further test: CD40, CD40 (gene 958)
Description: BSK_SAg_CD40: BioMAP Diversity Plus: SAg Assay for CD40 Biomarker Activity (AID 2283088). Summed up:
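Endpoint derived by fitting increases or decreases versus DMSO controls. CD40 is detected by fluorescence ELISA in a human vascular co-culture of endothelium and PBMC at 24 h.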

Read-out in another test: CD69, CD69 (gene 969)
Description: BSK_SAg_CD69: BioMAP Diversity Plus: SAg Assay for CD69 Biomarker Activity (AID 2283089).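 For AC50: cell surface CD69 protein quantified by ELISA with fluorescence detection.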 The gist of the method: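 HUVEC co-cultured with PBMC were dosed with chemical, and CD69 was measured by ELISA with fluorescence read-out 24 h later. Bidirectional curve fitting used DMSO as negative control and activity baseline.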

Read-out in test [6]: Monocyte Chemoattractant Protein-1 (MCP1), CCL2 (gene 6347)
Description: BSK_SAg_MCP1: BioMAP Diversity Plus: SAg Assay for Monocyte Chemoattractant Protein-1 (MCP1) Biomarker Activity (AID 2283090). The gist of the method: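 Values derive from bidirectional fitting of ELISA-measured MCP1 against DMSO controls. Readings were taken 24 h after dosing human vascular endothelial cells co-cultured with peripheral blood mononuclear cells under superantigen stimulation.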

Read-out in test [7]: E-selectin (Homo sapiens) (UniProt P16581)
Nature of the test: BSK_SAg_Eselectin: BioMAP Diversity Plus: SAg Assay for Eselectin Biomarker Activity (AID 2283091). The gist of the method: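 Endpoint values derive from bidirectional fitting relative to DMSO, using ELISA-measured E-selectin in a human vascular co-culture (umbilical vein endothelium plus PBMC) sampled 24 h after dosing.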

Activity calls are given as the source filed them. Rule for the calls: active = hit-call score of the fitted dose curve at least 0.9, where 1 is the maximum; inactive = score below 0.9.

E-selectin (Homo sapiens), sequence (P16581 whole entry, looked up): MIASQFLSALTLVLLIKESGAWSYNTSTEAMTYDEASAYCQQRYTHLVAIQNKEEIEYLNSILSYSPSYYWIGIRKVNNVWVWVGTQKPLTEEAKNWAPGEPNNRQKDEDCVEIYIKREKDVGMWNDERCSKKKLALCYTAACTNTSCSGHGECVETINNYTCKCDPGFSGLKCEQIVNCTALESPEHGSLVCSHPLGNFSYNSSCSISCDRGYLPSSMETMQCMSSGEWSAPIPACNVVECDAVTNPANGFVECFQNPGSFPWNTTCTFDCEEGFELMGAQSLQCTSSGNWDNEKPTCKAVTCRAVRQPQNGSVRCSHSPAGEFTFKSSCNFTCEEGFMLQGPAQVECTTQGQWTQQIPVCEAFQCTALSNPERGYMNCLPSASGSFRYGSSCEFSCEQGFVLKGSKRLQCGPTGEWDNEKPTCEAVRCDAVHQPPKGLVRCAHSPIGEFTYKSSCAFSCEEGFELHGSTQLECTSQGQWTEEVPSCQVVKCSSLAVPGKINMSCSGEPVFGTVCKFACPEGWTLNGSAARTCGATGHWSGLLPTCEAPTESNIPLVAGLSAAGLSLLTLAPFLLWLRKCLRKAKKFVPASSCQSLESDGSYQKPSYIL
Tumor necrosis factor (Homo sapiens), sequence (P01375 whole entry, looked up): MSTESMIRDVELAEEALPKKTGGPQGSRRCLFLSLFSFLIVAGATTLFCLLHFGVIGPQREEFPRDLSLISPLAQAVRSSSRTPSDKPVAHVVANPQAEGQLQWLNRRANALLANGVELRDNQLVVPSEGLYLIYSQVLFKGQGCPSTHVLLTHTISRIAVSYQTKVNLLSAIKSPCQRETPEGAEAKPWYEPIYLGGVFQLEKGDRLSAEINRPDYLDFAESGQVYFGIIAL

In the case of `CC(C)OC(=O)Nc1cccc(Cl)c1`, the AC50 in test [1] is 6.13 µM (active). Further, the outcome is “inactive” in [2]; “inactive” in test [3]; “inactive” in test [4]; “inactive” in [5]; “inactive” in the test with CD38, CD38 (gene 952); “inactive” with CD40, CD40 (gene 958). Besides, the outcome in the test with CD69, CD69 (gene 969) is “inactive”; in test [6], “inactive”; in test [7] it was “inactive”.

As to `CC[C@H](C)[C@H]1O[C@]2(C=C[C@@H]1C)C[C@@H]1C[C@@H](C/C=C(\C)[C@@H](O[C@H]3C[C@H](OC)[C@@H](O[C@H]4C[C@H](OC)[C@@H](O)[C@H](C)O4)[C@H](C)O3)[C@@H](C)/C=C/C=C3\CO[C@@H]4[C@H](O)C(C)=C[C@@H](C(=O)O1)[C@]34O)O2` (tested in a mixture with another compound), the result in test [1] and in [3] was inactive. Moreover, the AC50 in test [2] was 9.77 µM (active); in test [4] it was 10.3 µM (active); in test [5], 6.17 µM (active); with CD38, CD38 (gene 952), 7.86 µM (active); with CD40, CD40 (gene 958) it was 5.74 µM (active); with CD69, CD69 (gene 969) it was 7.28 µM (active). Besides, the half-maximal activity concentration (AC50) in test [6] is 5.58 µM (active); in test [7], 5.19 µM (active).

In the case of `CCc1ccc(C(=O)NN(C(=O)c2cc(C)cc(C)c2)C(C)(C)C)cc1`, the AC50 in test [1] is 20 µM (active); in test [4], 14.2 µM (active); with CD38, CD38 (gene 952), 30.6 µM (active); with CD69, CD69 (gene 969) it was 13.5 µM (active); in test [7], 9.03 µM (active). Moreover, the outcome in [2] was “inactive”; in test [3], “inactive”; in test [5], “inactive”; in the test with CD40, CD40 (gene 958) it was “inactive”; in test [6] it was “inactive”.

For the molecule `Cc1cc(C)nc(NC(=O)NS(=O)(=O)c2ccccc2C(=O)OC2COC2)n1`, the outcome in [1] is “inactive”; in test [3], “inactive”; in test [4] it was “inactive”; in test [5], “inactive”; in the test with CD38, CD38 (gene 952), “inactive”; with CD40, CD40 (gene 958), “inactive”. In addition, the outcome is “inactive” with CD69, CD69 (gene 969); “inactive” in test [6]; “inactive” in test [7]. The AC50 in test [2] was 0.331 µM (active).

For the molecule `Clc1ccccc1-c1nnc(-c2ccccc2Cl)nn1`, the outcome in test [1] was “inactive”; in test [2] it was “inactive”; in test [3] it was “inactive”; in [4], “inactive”; in [5] it was “inactive”; with CD38, CD38 (gene 952) it was “inactive”. For the same molecule, the outcome with CD40, CD40 (gene 958) was “inactive”; in the test with CD69, CD69 (gene 969), “inactive”; in test [6] it was “inactive”; in test [7] it was “inactive”.

With `N#CN`, the outcome is “inactive” in test [1]; “inactive” in [2]; “inactive” in [3]; “inactive” in test [4]; “inactive” in test [5]; “inactive” in the test with CD38, CD38 (gene 952). Also, the outcome was “inactive” in the test with CD40, CD40 (gene 958); “inactive” with CD69, CD69 (gene 969); “inactive” in test [6]; “inactive” in test [7].

Regarding `CNC(=O)Oc1ccccc1OC(C)C`, the outcome is “inactive” in test [1]; “inactive” in test [2]; “inactive” in test [3]; “inactive” in test [4]; “inactive” in test [5]; “inactive” with CD38, CD38 (gene 952). Further, the outcome in the test with CD40, CD40 (gene 958) is “inactive”; with CD69, CD69 (gene 969) it was “inactive”; in test [6], “inactive”; in test [7] it was “inactive”.

`O=C(O)COc1ccc(Cl)cc1Cl`: the outcome is “inactive” in test [1]; “inactive” in test [2]; “inactive” in test [3]; “inactive” in test [4]; “inactive” in test [5]; “inactive” with CD38, CD38 (gene 952). Moreover, the outcome was “inactive” with CD40, CD40 (gene 958); “inactive” with CD69, CD69 (gene 969); “inactive” in [6]; “inactive” in test [7].

Consider `CCCN(CCOc1c(Cl)cc(Cl)cc1Cl)C(=O)n1ccnc1`, for which the AC50 in [1] was 0.42 µM (active); in test [2], 20 µM (active); in [4], 0.875 µM (active); with CD38, CD38 (gene 952), 30.7 µM (active); with CD40, CD40 (gene 958), 27.8 µM (active); with CD69, CD69 (gene 969) it was 14.9 µM (active). Moreover, the AC50 in test [6] was 29.6 µM (active); in [7], 20.6 µM (active). The result in [3] and in test [5] was inactive.

For the molecule `[2H]C1([2H])[n+]2ccccc2-c2cccc[n+]2C1([2H])[2H]`, the outcome in [1] was “inactive”; in test [2], “inactive”; in test [3] it was “inactive”; in [4], “inactive”; in test [5], “inactive”; in the test with CD38, CD38 (gene 952) it was “inactive”. Further, the outcome was “inactive” with CD40, CD40 (gene 958); “inactive” in the test with CD69, CD69 (gene 969); “inactive” in [6]; “inactive” in test [7].

Take `CN1CSC(=S)N(C)C1`: the concentration at half-maximal activity (AC50) in test [1] is 3.85 µM (active); in [2], 10.8 µM (active); in [3], 13.7 µM (active); in test [4], 8.45 µM (active); in test [5], 18.3 µM (active); with CD38, CD38 (gene 952), 23.3 µM (active). Also, the AC50 with CD40, CD40 (gene 958) was 20 µM (active); with CD69, CD69 (gene 969) it was 20 µM (active); in test [6] it was 15 µM (active); in test [7], 19.8 µM (active).

As to `COP(=O)(OC)OC=C(Cl)Cl`, the outcome in test [1] is “inactive”; in [3], “inactive”; with CD38, CD38 (gene 952), “inactive”; with CD40, CD40 (gene 958) it was “inactive”; with CD69, CD69 (gene 969), “inactive”. The AC50 is 20 µM (active) in test [2]; 4.96 µM (active) in test [4]; 30.1 µM (active) in test [5]; 17.5 µM (active) in test [6]; 28.9 µM (active) in test [7].

On to `CCN(CC)C(=O)SCc1ccc(Cl)cc1`, for which the AC50 in test [1] is 7.03 µM (active). In addition, the outcome was “inactive” in test [2]; “inactive” in test [3]; “inactive” in [4]; “inactive” in test [5]; “inactive” with CD38, CD38 (gene 952); “inactive” in the test with CD40, CD40 (gene 958). Besides, the outcome is “inactive” with CD69, CD69 (gene 969); “inactive” in test [6]; “inactive” in test [7].

For orientation: AC50 means the concentration giving half of the maximal activity seen.
